An excerpt weighted towards active compounds, which were near 19% of everything screened.
DT40 TDP1 CPT – growth inhibition of DT40 Tdp1-/-;hTDP1 cells with camptothecin (screen for TDP1 inhibitors); chicken DT40 Tdp1-/-;hTDP1 cells + 20 nM CPT, ATP luminescence, 48 h; Potency, µM (series often up to 46.2 µM), without a hit: at the highest dose activity change, negative = growth inhibition, actives largely listed as inhibitors; 12% of 420,000 active; AID 686979; further: potency means the concentration at half of the fitted maximal effect; on the % scale 0 is the no-effect control and ±100 the full control effect; nearly all actives have a fitted effect of over 55% in size
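Chicken DT40 Tdp1-/- cells complemented with human TDP1, 400 cells/well, exposed to compounds plus 20 nM camptothecin for at least 48 h at 37 C; viability read as ATP content by CellTiter-Glo luminescence.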
MCF10A rereplic – induces DNA re-replication in MCF 10a normal breast cells. AID 624296. MCF 10A DNA re-replication, Hoechst nuclear intensity, 48 h. 2.9% of 350,000 active. Potency, µM (highest dose often 46.1 µM), for inactives: top-dose activity, positive = re-replication, hits mostly activators; further: potency means the concentration at half of the fitted maximal effect; % of control where 0% means no effect; nearly all actives have a fitted effect of over 50% in size
IL1B secr inh – inhibitors of inflammasome signaling (IL-1 beta secretion); THP-1 LPS/ATP IL-1B secretion, AlphaLISA, 16 h; active compounds read low; activity change, % at 57.5 µM; 4.7% of 360,000 active; in the data active means activity change below about -50%; inconclusive means mostly about -30% to -49%; further: on the % scale 0 is the no-effect control and ±100 the full control effect
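Secreted IL-1B measured by AlphaLISA bead assay after 16 h compound exposure of THP-1 cells; compounds (final up to 57.5 uM) added 1 h before LPS (250 ng/mL) and ATP (1.25 mM) stimulation; lower signal means less secretion.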
BCR signal inh – inhibitors of chronic active B-cell receptor signaling | AID 493014 | ABC-DLBCL IkBa-CBG/CBR reporter, luminescence ratio, 4 h | Potency, µM (doses to about 46.1 µM), without a hit: at the highest dose activity change, negative = inhibition, hits mostly inhibitors | 0.05% of 340,000 active; active means well fitted inhibition curve with a large enough effect in the signal ratio, with a control signal flat, not every such curve was filed as active; inconclusive means small, poorly fitted or top-dose-only effect, or effect the other way, or a change in a side signal; the % refers to the signal ratio;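 further: potency means the concentration at half of the fitted maximal effect; plate controls were basal doxycycline-induced cells for no effect and cells given 10 µM MG132 for full effect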
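Concentration-response series (up to 46 uM) were applied to TMD8 dual-reporter cells for 4 h at 37C with doxycycline. Green/red ratio, after filter-overlap correction, defined %Activity; red signal alone was normalised to basal cells and zero luminescence.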
TDP1 cell noCPT – qHTS for Inhibitors of human tyrosyl-DNA phosphodiesterase 1 (TDP1): qHTS in cells in absence of CPT; 15% of 420,000 active; AID 686978, 2013; Potency, µM (titrated, usually from 46.2 µM), without a hit: at the highest dose activity change, negative = growth inhibition, actives largely listed as inhibitors; DT40 Tdp1-/- hTDP1 cells, no CPT, ATP luminescence, 48 h; further: potency means the concentration at half of the fitted maximal effect; on the % scale 0 is the no-effect control and ±100 the full control effect; nearly all actives have a fitted effect of over 55% in size
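A cellular qHTS used chicken DT40 cells lacking endogenous Tdp1 but carrying stably transfected human TDP1. Compounds were applied without camptothecin, and cell growth kinetics were judged by ATP-dependent luminescence after ≥48 hr.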
SW480 rerep – inducers of DNA re-replication in SW480 colon cancer cells; Potency, µM (series often up to 46.1 µM), inactives show top-dose re-replication activation, most hits filed as activators; SW480 DNA re-replication, Hoechst DNA content imaging, 48 h; AID 624297; 1.8% of 340,000 active; further: potency means the concentration at half of the fitted maximal effect; % of control where 0% means no effect; nearly all actives have a fitted effect of over 55% in size
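Compounds, transferred as 23 nL by pin tool, were incubated with cells for 48 hr; DNA content per nucleus was then quantified by Hoechst staining and fluorescence plate imaging.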
The depositor's hits bear a star; ? = inconclusive; / = not tested or not shown; [ ] = dose if it differs, or a comment. Unless noted, the call rests on the fitted dose curve; in most records, active means well fitted curve in the direction sought with a large enough effect; inconclusive means small, poorly fitted or top-dose-only effect, or another doubt; inactive means no such curve, though single readings can be large; an effect the other way counts as inactive or inconclusive.

SMILES	DT40 TDP1 CPT	MCF10A rereplic	IL1B secr inh	BCR signal inh	TDP1 cell noCPT	SW480 rerep
CCCCNC(=O)C1(C)CCN1C(=O)c1cc(-c2ccccc2)cs1 (stereo not drawn)	?	/	45	/	?	/
CCOC(=O)c1nc2cc3n(c(C)c-2c1C)C(C)C(C)=C3C (stereo not drawn)	?	8%	-62*	?	13µM*	-4%
COc1ccc(-c2ccc(C(C)=O)cc2)cc1[C@H]1[C@H]2C=CC[C@@H](C)[C@@H]2C(=O)N1Cc1ccccc1	23µM*	?	37	-3%	16µM*	17%
CC1=C(C(=O)N(C)C)CC(CC(=O)NCCCCc2ccccc2)C(=O)N1Cc1ccc(F)cc1 (stereo not drawn)	-34%	/	22	/	?	/
CCCCc1nn2c(=O)cc(COC(=O)c3cccs3)nc2s1	-26%	/	/	/	-12%	/
CCOc1ccc(CCNC(=O)COC(=O)c2c(C)nn(-c3ccccc3)c2C)cc1OCC	?	2%	-18	-3%	-15%	-2%
Cc1ccc(S(=O)(=O)Nc2ccccc2N=Cc2ccc([N+](=O)[O-])cc2[N+](=O)[O-])cc1	26µM*	?	-7	/	18µM*	?
O=C(O)c1ccc(Cl)c(S(=O)(=O)N(Cc2ccccc2)c2ccccc2Cl)c1	?	8.2µM*	0	-5%	-21%	1%
COc1cc(C(=O)NS(=O)(=O)c2ccccc2C)ccc1Cc1cn(C)c2ccc(NC(=O)OC3CCCC3)cc12	-9%	21µM*	/	?	-18%	1%
COc1ccc(C(=O)/C=C/c2ccc(N3CCCCC3)c([N+](=O)[O-])c2)c(OC)c1	?	12µM*	?	-21%	21µM*	?
CCOC(=O)C1=C(COC(=O)Cc2ccccc2[N+](=O)[O-])NC(=O)NC1C (stereo not drawn)	-13%	/	-21	/	-24%	/
COC(=O)C1=CN(C(C)C)C=C(C(=O)OC)C1c1cccc(OC)c1	2%	0%	-10	-5%	-1%	-225%
CC(C)OC(=O)c1ccc2ccc(-c3ccccc3)nc2c1	?	/	57	/	16µM*	/
O=C(Nc1cc(S(=O)(=O)N2CCOCC2)ccc1N1CCCCC1)c1ccccc1	?	15%	?	1%	21µM*	-8%
CCCCn1c(N)c(N(CCOC)C(=O)CSc2nnc(-c3ccco3)n2CC)c(=O)[nH]c1=O	4%	6%	-16	0%	1%	-9%
CCOC(=O)CCCCCC(=O)Nc1ccc2c(c1)C(=O)N([C@@H](C)CO)C[C@@H](C)[C@H](CN(C)S(=O)(=O)c1cccs1)OCCCC[C@H](C)O2	1%	/	-17	/	-19%	/
CC(=O)Nc1ccccc1-c1nc2ccccc2n(C(C)C(=O)Nc2cc(Cl)ccc2C)c1=O (stereo not drawn)	?	/	/	/	26µM*	/
O=C1/C(=C\c2cccnc2)SC(=S)N1C1CCS(=O)(=O)C1 (stereo not drawn)	3.7µM*	15µM*	-79*	?	18µM*	?
O=C(NNC(=O)c1cc(-c2ccccc2)nc2ccccc12)Nc1cccc(Cl)c1	?	12µM*	-11	2%	21µM*	-4%
COc1ccc(C2=NCCn3nc4cc(OC)ccc4c32)cc1	?	-22%	-2	-11%	?	-4%[9.22 µM]
CS(=O)(=O)c1ccc(NC(=O)c2cccc(S(=O)(=O)N3CCN(Cc4ccccc4)CC3)c2)cc1	?	?	-13	?	?	0%
Cc1cccc(CS(=O)(=O)c2ncc(Cl)c(C(=O)Nc3c(C)cccc3C)n2)c1	3.7µM*	?	-66*	?	4.1µM*	?
COC(=O)CN1C(=S)N(c2ccc(F)cc2)C(=O)C1CC(=O)Nc1ccc(OC)cc1 (stereo not drawn)	-11%	-2%	-1	-2%	6%	21%
COc1cc(NC(=O)CCCN2C(=O)NC(C)(C)C2=O)cc(OC)c1	4%	-8%	1	-1%	2%	-7%
Cc1ccc(-c2[nH]ncc2CNCc2ccc(CN(C)C)cc2)cc1	13µM*	/	/	/	22µM*	/
SMILES	DT40 TDP1 CPT	MCF10A rereplic	IL1B secr inh	BCR signal inh	TDP1 cell noCPT	SW480 rerep
COCCNC(=S)N1CCN(c2nc(-c3cccc(OC)c3)cs2)CC1	?	7%	17	-10%	?	-5%
Cc1cc(Cl)nc(-n2nc(C)cc2C)n1	6%	3%	-6	-7%	-16%	-5%
O=C(COC(=O)c1ccc(Cl)c(S(=O)(=O)NCc2ccccc2)c1)NC1CC1	-16%	3%	-5	-1%	2%	-3%
C/C=C1\COC(C(=O)NCCN2CCCC2)(C(F)(F)F)C=C1C=C1CCCCC1 (stereo not drawn)	18µM*	6.5µM*	-78*	/	21µM*	?
CC1(C(=O)N2CCC(CO)(Cc3cccc(C(F)(F)F)c3)CC2)CC1	?	2%	9	3%	?	-2%
Cc1ccc(C(=O)N(CC(=O)NC2CCCC2)c2ccccc2F)s1	-21%	/	-6	/	?	/
Cc1ccccc1-c1cc(C(=O)NCC2CC2)nn1CC1CC(c2cccc([N+](=O)[O-])c2)=NO1 (stereo not drawn)	?	12%	-21	?	16µM*	-9%
CCCC[n+]1ccn(-c2nc3ccccc3nc2[N-]S(=O)(=O)c2cccs2)c1	?	?	/	?	?	16µM*
COc1ccc2oc(-c3ccc(C)c(NC(=O)c4ccc(N5CCCCC5)c([N+](=O)[O-])c4)c3)nc2c1	-2%	/	/	/	3%	/
COc1cc(/C=C2/CC/C(=C/c3ccc(O)c(OC)c3)C2=O)ccc1O	21µM*	?	-17	?	?	3%
Cc1ccc(-c2nc(CCNC(=O)c3ccco3)cs2)cc1	2%	17%	-2	0%	?	-5%
Nc1nc2cc(Cl)ccc2cc1C(=O)NCCCc1ccccc1	?	/	44	/	15µM*	/
Cc1oc(=O)c(NC(=O)c2cccc(Cl)c2)cc1C(=O)c1ccccc1	29µM*	?	?	-13%	21µM*	21µM*
COc1ccccc1-c1c(C)nn2c(N3CCC(C(N)=O)CC3)cc(C)nc12	-4%	0%	-12	?	-14%	-14%
COc1cc(Cl)ccc1OCc1cc(C(=O)N2CCN(C)CC2)no1	-21%	4%	0	1%	-2%	6%

Source: PubChem (National Center for Advancing Translational Sciences (NCATS))
